# This is a sample that favours compounds with a hit; in the whole collection about 2.8% have one here.
# PI4K2A block = PI4K2A (human) kinase inhibition. Q9BTU6. purified PI4K2A, ADP-Glo luminescence, 1 h; stronger effect = lower value. activity change, negative = inhibition, % at 76.9 µM. 420,000 tested, 0.13% active. AID 1346378; in the data active = activity change below about -50%; inconclusive = mostly about -30% to -49%;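 also: -100% = wells without enzyme as full effect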
# Target sequence (Q9BTU6 whole entry, looked up): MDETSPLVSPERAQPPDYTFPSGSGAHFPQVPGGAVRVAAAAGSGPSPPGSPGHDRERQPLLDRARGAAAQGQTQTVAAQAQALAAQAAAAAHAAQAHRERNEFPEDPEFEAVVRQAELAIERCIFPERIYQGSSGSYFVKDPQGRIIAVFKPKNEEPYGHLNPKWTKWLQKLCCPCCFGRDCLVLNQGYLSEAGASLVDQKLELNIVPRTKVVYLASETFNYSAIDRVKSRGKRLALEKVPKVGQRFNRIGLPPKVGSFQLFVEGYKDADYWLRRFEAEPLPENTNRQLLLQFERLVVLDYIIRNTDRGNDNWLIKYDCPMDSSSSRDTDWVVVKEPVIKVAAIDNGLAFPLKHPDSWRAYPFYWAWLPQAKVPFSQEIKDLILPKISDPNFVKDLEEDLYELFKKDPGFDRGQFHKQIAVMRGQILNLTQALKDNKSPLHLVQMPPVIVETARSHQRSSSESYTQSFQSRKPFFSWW
#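 Compounds are screened against recombinant PI4K2A using PI as substrate and ATP, the latter dispensed at 300 microM. Reactions run one hour at ambient temperature before ADP-Glo detection; full inhibition defined by wells lacking enzyme.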
# Akt phos inh = inhibitors of Akt phosphorylation; Neuro2A IGF-stimulated pAkt S473 HTRF, 20 min; stronger effect = lower value; activity change, % for hits at 50 µM; 360,000 tested, 0.32% active; in the data active = activity change below about -80%; inconclusive = mostly about -51% to -80%; also: % is scaled to controls: 0 for no effect and ±100 for the full control effect
#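 Single-point screen (50 µM final compound) in Neuro2A cells stimulated 20 min with 6 nM IGF at 37 deg C. After lysis, Ser473-phosphorylated Akt read by HTRF (ex 330 nm, em 615/665 nm) as the 665/615 ratio.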
# DRD3 antagonist = blocks the human D3 dopamine receptor. P35462. D3R cells, DiscoveRx beta-arrestin luminescence, antagonist mode; stronger effect = lower value. max response, negative = inhibition, %. 360,000 tested, 2.5% active; in the data active = max response below about -50%; inconclusive = no clear call, values can overlap the other calls; also: % is scaled to controls: 0 for no effect and ±100 for the full control effect
#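 Cells plated overnight at 1500 cells/well, then exposed to library compounds with dopamine controls for 90 minutes at 37 degrees C. DiscoveRx reagent added for 30–60 minutes at room temperature; luminescence read, quantitative HTS format.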
# D3 ag = agonists of human D3 dopamine receptor; P35462; D3R DiscoveRx beta-arrestin cells, luminescence, 90 min; max activation, %; 410,000 tested, 0.58% active; in the data active = max activation above about 30%; also: 0% is about no effect
#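 Agonist mode: compounds and dopamine controls were applied to plated cells for 90 min at 37 degrees C after an overnight attachment at 1500 cells/well. Luminescent read-out followed 30 - 60 minutes at room temperature with DiscoveRx detection reagent.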
# LDHA block = blocks human lactate dehydrogenase A. P00338. activity change, % (values are at about 110 or 230 µM). purified LDHA, NADH/diaphorase-resazurin fluorescence; stronger effect = lower value. AID 1347041. 480,000 tested, 0.15% active; in the data active = activity change below about -30%; inconclusive = mostly about -25% to -30%;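 also: plate controls were DMSO wells for no effect and wells without enzyme for full effect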
#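 Resorufin fluorescence (ex540/em590), read at 0 and 20 min after diaphorase/resazurin addition, reports the NADH left after a 5 min room-temperature reaction of 2 nM human LDH5 with 0.06 mM NADH and 0.2 mM pyruvate.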
# RGS4 inh = blocks human RGS4-accelerated GTP hydrolysis. P49798. Transcreener GDP fluorescence polarization, RGS4-accelerated GTP hydrolysis. Potency, µM (highest dose often 114 µM), inactives show at the top dose activity change, negative = inhibition, usual class: inhibitors. 390,000 tested, 0.039% active. AID 504845; active = well fitted inhibition curve with a large enough effect; inconclusive = small, poorly fitted or top-dose-only effect; inactive = no such curve, though single readings can be large or run the other way; also: potency is read from the fitted curve at half-maximal effect; % is scaled to controls: 0 for no effect and ±100 for the full control effect; nearly all actives have a fitted effect of over 75% in size
# Target sequence (P49798 whole entry, looked up): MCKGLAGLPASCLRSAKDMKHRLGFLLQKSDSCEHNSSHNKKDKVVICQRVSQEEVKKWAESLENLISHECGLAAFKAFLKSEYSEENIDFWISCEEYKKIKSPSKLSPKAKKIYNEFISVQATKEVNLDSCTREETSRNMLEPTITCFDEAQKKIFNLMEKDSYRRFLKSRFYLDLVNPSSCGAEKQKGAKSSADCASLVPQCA
#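 MLSMR compounds (23 nl, pin-transferred) preincubated 10 min at room temperature with a 500nM (2x) first reagent, then RGS4 at 900nM (2x) plus Transcreener GDP mix added; fluorescence polarization (620/688 nm) read before and after 90 min at 30 °C.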
# * marks the source's active call; other numbers are inactive results; i = inactive; ? = inconclusive; . = no result shown; [ ] = another dose, or the depositor's remark.
SMILES,PI4K2A block,Akt phos inh,DRD3 antagonist,D3 ag,LDHA block,RGS4 inh
CCCc1c(C(=O)NCCc2ccccc2)nnn1-c1ccccc1,.,.,.,.,0.2,.
Cc1ccc(CN2CCC(C)(Oc3cccc(Cl)c3)C2)cc1 (stereo not drawn),-2.9,i,-102.7*,-21.8,-2.7,.
Cc1cccc(CCN(C(=O)c2snc(C(N)=O)c2N)C(C(=O)NCC2CCCO2)c2ccc(F)cc2)c1 (stereo not drawn),-1.2,i,8.5,2.1,-1.9,-3.9%
COc1ccccc1-c1nc(-c2ccc(C)nc2OC)no1,-0.7,-108.6%*,-4.9,0.7,-9.9,33.1%
CC1CC1C(=O)OCC(=O)NC(=O)c1ccc(C(C)(C)C)cc1 (stereo not drawn),13.8,i,18.8,38.7*,-3.6,10.2%
CCN(CC)CCOC(=O)c1ccc(NC(=O)/C=C/c2cccs2)cc1,1.1,i,-101.4*,-12.3,-1.7,-37.2%
O=C(NCCc1cccc(Cl)c1)c1ccc(OC2CCN(Cc3ccccn3)CC2)cc1,0.5,i,-58.7*,-18.5,1.2,14.4%
N#Cc1c(F)cccc1NCCNc1cc(Cl)nc(N)n1,.,.,.,.,9.4,.
COc1ccc(/C=N/c2oc(-c3ccccc3)cc2C#N)cc1OC,-1.2,i,-52.4*,-4.0,4.1,-16.5%
O=[N+]([O-])c1cc(O)c2ncccc2c1,-27.7,i,-58.3*,-16.4,36.9,13.0%
Cc1ccc(C(=O)Nc2nnc(S(=O)(=O)N3CCOCC3)s2)cc1,-5.6,i,-57.3*,-9.1,-0.9,-18.9%
Cc1cc2c(c(=O)o1)C(C(C)C)C(C#N)=C(N)O2 (stereo not drawn),3.8,-99.8%*,20.9,-4.2,-1.1,-7.7%
CNC(=S)NNC(=O)C(Sc1ccccc1)c1ccccc1 (stereo not drawn),.,.,.,.,-32.0*,.
O=c1[nH]c(CN2CCN(c3ccc(O)cc3)CC2)nc2scc(-c3ccc(Cl)cc3)c12,4.5,i,21.4,98.4*,-3.2,-32.0%
Cc1ccc2c(c1)/C(=N/O)CCS2,3.3,-113.2%*,16.3,1.5,-3.9,-5.8%
Cc1ccc(C(=O)Nc2ccc3c(c2)nc(CSc2nccc(C)n2)n3C)cc1,.,.,.,.,-1.4,.
Cc1oc(-c2ccc(Cl)cc2)[n+]([O-])c1C,13.8,i,-66.7*,-2.1,-3.3,-23.9%
O=C1CC(=O)OC(c2ccc([N+](=O)[O-])cc2)O1,7.0,i,-86.6*,-10.0,-0.5,.
CC(C)C(CNC(=O)c1nn(C)c(=O)c2ccccc12)N1CCCC1 (stereo not drawn),.,.,.,.,-1.2,.
Cc1nnc(NC(=O)NCC(C)(C)N2CCCC(C)C2)s1 (stereo not drawn),.,.,.,.,-2.3,.
CCOC(=O)N1CCC(NCCNC(=O)c2ccc(F)c(F)c2)CC1,0.8,i,-99.3*,-70.0,-5.4,-13.5%
O=c1c2ccccc2nc2sc(NCc3ccccc3)nn12,.,.,.,.,1.8,.
Cc1cccn2c(=O)c3cc(C(=O)NCCN4CCOCC4)c(=N)n(CCCN4CCOCC4)c3nc12,-10.9,i,-23.0,-5.6,-2.7,-1.4%
CCOC(=O)c1c(C)[nH]c(C(=O)OCC(=O)NC2CCS(=O)(=O)C2)c1C (stereo not drawn),-1.2,-112.5%*,-24.1,-9.8,-4.4,23.8%
O=S(=O)(c1ccccc1)c1cnc2cc3c(cc2c1N1CCN(Cc2ccccc2)CC1)OCCO3,.,.,.,.,-22.4,.
SMILES,PI4K2A block,Akt phos inh,DRD3 antagonist,D3 ag,LDHA block,RGS4 inh
CC(C)(CO)Nc1nc(-c2ccccc2)c2cc(Br)ccc2n1,.,.,.,.,4.3,.
COc1ccccc1CNC(=O)COc1ncnc2ccccc12,.,.,.,.,0.9,.
O=C(Nc1noc2ccccc12)c1ccc(F)cc1,-55.7*,.,.,4.8,-5.0,-12.8%
CN1CCC(C2(O)c3ccccc3CSc3sccc32)CC1 (stereo not drawn),0.1,i,-66.6*,0.2,-8.3,15.2%
CCCCCc1ccc(-c2ccc(/C=C/C#N)cc2)nc1,.,.,.,.,5.4,.
COc1ccc(CCNC(=O)Cc2c(C)c3ccc(O)c(C)c3oc2=O)cc1OC,-0.9,.,.,37.9*,6.2,17.4%
CSc1nnc(NC(=O)c2ccc(S(=O)(=O)N3CCOCC3)cc2)s1,-5.2,i,-59.2*,1.8,-3.4,-18.2%
O=C1CCN(CCc2ccccc2)CCN1[C@H](CSc1ccccc1)c1ccccc1,-63.2*,i,?,-38.2,2.7,9.5%
CCC(CC)NC(=O)C1CCN(C2=NS(=O)(=O)c3ccccc32)CC1,.,.,.,.,1.0,.
Cc1ccc(CNC(=O)CSc2c3c(nc4ccc(Cl)cc24)CCCC3)cc1,-9.2,.,.,26.7,-15.8,4.4%
O/N=C/c1c(O)c(Br)cc2oc3c(c12)CCCC3,.,.,.,.,-17.1,.
Nc1nc2n(n1)C(c1cccs1)CC(c1ccccc1)N2 (stereo not drawn),-4.4,i,-63.9*,1.6,-5.9,-8.2%
COc1ccc(C)cc1NC(=O)CCN1CCN(C/C=C/c2ccccc2)CC1,-5.2,i,-52.4*,-15.1,-6.4,4.6%
C/C=C(/C)C(=O)OC(C)(C)[C@@H]1Cc2c(ccc3ccc(=O)oc23)O1,5.7,i,-154.4*,-106.4,-6.6,3.6%
CC1CCC/C(=N/NC(=S)Nc2ccccc2)C1 (stereo not drawn),.,.,.,.,2.3,.
Cc1ccc(-c2csc(NCCn3c(-c4ccncc4)nc4ccccc43)n2)cc1,2.2,i,120.4,51.4*,0.1,-35.0%
N#Cc1ccc(COC(=O)C2CCC(=O)N2)cc1 (stereo not drawn),-1.6,i,-51.9*,-9.7,-2.2,43.5%
CC(=O)Nc1ccc(/C=C/C(=O)N(C)C(C)c2ccc(C)s2)cc1 (stereo not drawn),.,.,.,.,3.9,.
Cc1[nH]nc(C(=O)NN=Cc2ccccc2Cl)c1N=NN(C)C,-27.7,i,-80.7*,-10.8,-5.3,?
CCN(Cc1nc(-c2ccc(Cl)cc2)no1)C(=O)Nc1cccc2ccccc12,.,.,.,.,-2.7,.
O=C(NN=C1CCCCC1)c1cc(-c2cccs2)nc2ccccc12,.,.,.,.,-3.7,.
COc1ccc(N2CC(C(=O)NCCNC(=O)c3cn(C)c4ccccc34)CC2=O)cc1 (stereo not drawn),.,.,.,.,9.0,.
Cc1ccc(/C=N/NC(=O)Cc2cccc3ccccc23)s1,.,.,.,.,0.4,.
COc1ccc(-n2nnnc2C(c2ccccc2)N2CCN(C/C=C/c3ccccc3)CC2)cc1 (stereo not drawn),0.8,i,-117.7*,-12.9,-0.2,.
NC(=O)C1CCC(NC(=O)C2(c3cccc(Cl)c3)CCC2)CC1 (stereo not drawn),.,.,.,.,12.4,.
CSc1ccc2c(c1)C(N1CCN(C)CC1)Cc1ccc(F)cc1S2 (stereo not drawn),1.2,i,-95.3*,-18.3,1.9,-13.2%
COc1ccc(CN2CCN(Cc3c[nH]c4ccccc34)CC2)c(OC)c1,1.6,i,-73.8*,-4.6,-32.5*,.
